Experimental data: PubChem BioAssay (NCATS)
Results filed as inconclusive are left out. Activity calls are given as the source filed them. Unless noted, the call rests on the fitted dose curve; in most records, active means well fitted curve in the direction sought with a large enough effect; inconclusive means small, poorly fitted or top-dose-only effect, or another doubt; inactive means no such curve, though single readings can be large; an effect the other way counts as inactive or inconclusive.

Key:
[1] = target: Lysosomal acid glucosylceramidase (Homo sapiens) (UniProt P04062); experiment: Glucocerebrosidase-p2 (AID 348; in the data active means potency below about 10 µM; further: potency means the concentration at half of the fitted maximal effect); conditions: purified GBA, blue fluorogenic substrate, 40 min
Outline: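 Compounds titrated from 0.6 nM upwards against 0.2 nM enzyme in pH 5.9 citric acid/KH2PO4, taurocholate, tween-20; blue fluorogenic substrate 80 uM, 40 min room temperature, stopped and read Ex 365/Em 440 for AC50.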

[2] = AP1 Signaling Pathway (AID 357; active means well fitted curve in either direction with a large enough effect, not every such curve was filed as active;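 further: ME-180 reporter cells stimulated with EGF at its EC50 level; on the % scale 0 is the no-effect control and ±100 the full control effect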); conditions: ME-180 AP-1-bla reporter, EGF-induced, beta-lactamase ratio, 5 h; at 7.69 µM (top of the series) unless noted
Outline: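 AP-1-bla ME-180 cells, Opti-MEM + 0.5% dialyzed FBS, plated overnight 37 °C. Cpd titration + EC50 EGF, 5 h 37 °C. CCF4 2.5 h RT; ex 405, em 460/530 ratio → %activity, AC50.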

[3] = target: Cytochrome P450 1A2 (Homo sapiens) (UniProt P05177); experiment: p450-cyp1a2 (AID 410; calls by dose curve; further: potency means the concentration at half of the fitted maximal effect); conditions: recombinant CYP1A2, luciferin-ME demethylation, luminescence; series mostly up to 57 µM
Outline: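 20nM CYP1A2 with 100uM Luciferin-ME (at Km) in 100mM KPO4; compound preincubated 10 min, NADPH regeneration added, 60 min at room temperature. Luciferin quantified by luminescence after detection reagent; normalized to 57 uM furafylline.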

[4] = NFAT Signaling Pathway (AID 444; active means well fitted curve in either direction with a large enough effect, not every such curve was filed as active;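 further: carbachol stimulus at about its EC50 of 1 µM final; on the % scale 0 is the no-effect control and ±100 the full control effect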); conditions: Jurkat NFAT-bla M1, carbachol, beta-lactamase ratio, 5 h; at 7.69 µM (top of the series) unless noted
Outline: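 Read-out: CCF4 FRET ratio (460 nm/530 nm) after 1 h RT dye loading, used for %activity and AC50 from titration series. Cells: Jurkat NFAT-β-lactamase/M1 line, treated with compound plus 1 uM carbachol for 5 h, 37 °C.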

[5] = Stat Signaling Pathway (AID 446; active means well fitted curve in either direction with a large enough effect, not every such curve was filed as active;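 further: ME-180 cervical cancer cells given 40 pM IL-6 alongside compound; SIE-controlled beta-lactamase reporter measured as 460/530 nm FRET emission ratio; on the % scale 0 is the no-effect control and ±100 the full control effect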); conditions: ME-180 SIE beta-lactamase reporter, IL-6 stimulated, 5 h; at 7.69 µM (top of the series) unless noted
Outline: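 ME-180 SIE-bla cells; overnight plating; cpd + IL-6 40 pM, 5 h, 37 C; LiveBLAzer 2.5 h RT; 460/530 nm emission ratio. Normalized to 300 pM IL-6 and 125 nM JAK inhibitor controls.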

[6] = target: Glucocorticoid receptor (Homo sapiens) (UniProt P04150); experiment: GR-GFP Redistribution (AID 450;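 active means compounds whose dose series gives a full or clear partial fitted curve of increased nuclear translocation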; further: potency means the concentration at half of the fitted maximal effect); conditions: U2OS GR-GFP nuclear translocation, laser cytometry, 2 h
[7] = target: Glucocorticoid receptor (Homo sapiens) (UniProt P04150); experiment: GR-EFC Redistribution (AID 451; calls by dose curve; further: potency means the concentration at half of the fitted maximal effect); conditions: CHO-K1 GR-EFC translocation, beta-gal luminescence, 2 h
Outline: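 Translocation of GR-ED fusion to nuclear EA restores b-gal, read by luminescence after 1 h room-temperature detection. Engineered CHO-K1 biosensor cells, 1,000/well, exposed 2 h at 37 C to titrations up to 46 uM final.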

[8] = target: Mitogen-activated protein kinase 10 (Mus musculus) (UniProt Q61831); experiment: JNK3 AlphaScreen Assay (AID 530; active means well fitted curve in either direction with a large enough effect, not every such curve was filed as active;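 further: kinase came from lysate of stimulated human HepG2 cells; signal reports phosphorylation of biotinylated GST-cJun 1-79 at Ser73 with 10 µM ATP; on the % scale 0 is the no-effect control and ±100 the full control effect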); conditions: JNK3 lysate, c-Jun phosphorylation; series mostly up to 57.1 µM
Outline: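 Compound titrations were preincubated 15 minutes at room temperature with substrate, antibody and pre-activated JNK3-containing HepG2 lysate. Reactions were started with 10 uM ATP and stopped with EDTA-containing bead buffer for AlphaScreen detection.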

[9] = target: 3',5'-cyclic-AMP phosphodiesterase 4B (Homo sapiens) (UniProt Q07343); experiment: qHTS Assay for Inhibitors of PDE-IV (AID 607; active means well fitted activation curve with a large enough effect in the main read-out, with a control signal flat, not every such curve was filed as active; further: potency means the concentration at half of the fitted maximal effect); conditions: HEK293 ACTOne CNG channel cells, membrane potential fluorescence; series mostly up to 22.9 µM
Outline: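 ACTOne HEK293 cells carry a modified cAMP-gated CNG channel and express endogenous PDE4; plated 1000 cells/well, compounds up to 22.9 uM final. Membrane-potential dye fluorescence (ex 535/em 590) was read; parental cells received 10 uM forskolin + 100 uM RO 20-1724.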

[10] = target: Cytochrome P450 3A4 (Homo sapiens) (UniProt P08684); experiment: qHTS Assay for Inhibitors and Substrates of Cytochrome P450 3A4 (AID 884); conditions: recombinant CYP3A4, Luciferin-PPXE luminescence; series mostly up to 57.1 µM; further: potency means the concentration at half of the fitted maximal effect; nearly all actives have a fitted effect of over 50% in size
Outline: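 20 nM human CYP3A4 with 25 uM Luciferin-PPXE (at KM) in 200 mM KPO4, preincubated 10 min with compound; NADPH regeneration started a 60 min RT reaction. Luciferin detected by luminescence, normalized to 57 uM ketoconazole as full inhibition.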

[11] = target: Cytochrome P450 3A4 (Homo sapiens) (UniProt P08684); experiment: qHTS Assay for Activators of Cytochrome P450 3A4 (AID 885); conditions: recombinant CYP3A4, Luciferin-PPXE luminescence, 60 min; series mostly up to 57.1 µM; further: nearly all actives have a fitted effect of over 65% in size
Outline: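 20nM CYP3A4 + 25uM Luciferin-PPXE (=KM), 200mM KPO4; cpd 10 min RT; NADPH regen, 60 min RT; stop w/ detection buffer, 20 min; luminescence. Normalized to 57 uM ketoconazole.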

[12] = target: Dual specificity protein kinase CLK4 (Homo sapiens) (UniProt Q9HAZ1); experiment: qHTS Assay for Inhibitors of CDC-like Kinase 4 (ADP-Glo Assay) (AID 1771); conditions: recombinant CLK4, ADP-Glo luminescence; series mostly up to 80 µM; further: potency means the concentration at half of the fitted maximal effect; nearly all actives have a fitted effect of over 70% in size
Outline: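 25 nM Clk4 with 100 uM RS repeat peptide and 1 uM ATP (final) in buffer with 2 mM MgCl2, 0.5 mM EGTA, 2.5 mM DTT, 0.01% Triton X-100; 1 h at room temperature; ADP-Glo luminescence for ADP formed.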

[13] = target: Ubiquitin carboxyl-terminal hydrolase 1 (Homo sapiens) (UniProt O94782); experiment: Inhibitors of USP1/UAF1: Pilot qHTS (AID 504865); conditions: purified USP1/UAF1, Ub-rhodamine cleavage fluorescence; series mostly up to 54.9 µM;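 further: rhodamine fluorescence freed from ubiquitin-rhodamine substrate followed over time; top concentration of the series differs between compounds; on the % scale 0 is the no-effect control and ±100 the full control effect; nearly all actives have a fitted effect of over 35% in size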
Outline: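 Kinetic fluorescence assay: 1nM USP1/UAF1, 15 min compound preincubation, then 150nM Ub-Rho; 480/540 nm.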

[14] = Primary qHTS for small molecule stabilizers of the endoplasmic reticulum resident proteome: Secreted ER Calcium Modulated Protein (SERCaMP) assay (AID 1508630); conditions: SH-SY5Y GLuc-SERCaMP (Gaussia luciferase released on ER calcium loss) secretion, thapsigargin, luminescence; series mostly up to 38.4 µM; further: on the % scale 0 is the no-effect control and ±100 the full control effect
Outline: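 GLuc-SERCaMP-expressing SH-SY5Y cells, pretreated 16 h with compound, are challenged with thapsigargin to empty ER calcium stores; after 4 h, coelenterazine is added directly to the medium and luminescence is imaged.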

[15] = target: Cytochrome P450 2C9 (Homo sapiens) (UniProt P11712); experiment: qHTS Assay for Inhibitors and Substrates of Cytochrome P450 2C9 (AID 883); conditions: recombinant CYP2C9, luciferin-H luminescence, 60 min; series mostly up to 57.1 µM; further: nearly all actives have a fitted effect of over 60% in size; further: potency means the concentration at half of the fitted maximal effect
Outline: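 Luminescent read-out of deoxyluciferin hydroxylation, normalized to 57uM sulphaphenazole (AC100). Reaction: 10nM enzyme, 100uM Luciferin-H (equal to KM), 25mM KPO4, 10 min compound preincubation, then 60 min with NADPH regeneration, both at 37C.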

[16] = target: Dual specificity protein kinase CLK4 (Homo sapiens) (UniProt Q9HAZ1); experiment: qHTS Assay for Inhibitors of CDC-like Kinase 4 (ADP-FP Assay) (AID 1795); conditions: Transcreener ADP fluorescence polarization; series mostly up to 50 µM;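 further: recombinant human CLK4 phosphorylating RS repeat peptide at 1 µM ATP; on the % scale 0 is the no-effect control and ±100 the full control effect; nearly all actives have a fitted effect of over 60% in size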
Outline: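 Inhibition of ADP formation by 6.25 nM Clk4 is measured using 1 uM ATP and 100 uM RS repeat peptide over one hour. Produced ADP displaces a fluorescent tracer from antibody, lowering polarization.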

[17] = target: Cytochrome P450 2D6 (Homo sapiens) (UniProt P10635); experiment: qHTS Assay for Inhibitors and Substrates of Cytochrome P450 2D6 (AID 891); conditions: recombinant CYP2D6, luciferin-ME EGE luminescence; series mostly up to 57.1 µM; further: potency means the concentration at half of the fitted maximal effect; nearly all actives have a fitted effect of over 60% in size
Outline: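 Human CYP2D6 (5 nM) with 30 uM Luciferin-ME EGE (at Km) in 100 mM KPO4, compound preincubated 10 min, then NADPH regeneration system for 60 min at room temperature. Luciferin read by luminescence; normalized to 1.43 uM quinidine.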

[18] = target: Cytochrome P450 2C19 (Homo sapiens) (UniProt P33261); experiment: qHTS Assay for Inhibitors and Substrates of Cytochrome P450 2C19 (AID 899); conditions: recombinant CYP2C19, luciferin-H EGE luminescence; series mostly up to 57.1 µM; further: potency means the concentration at half of the fitted maximal effect; nearly all actives have a fitted effect of over 60% in size
Outline: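 Luminescence readout of luciferin formed from 10uM Luciferin-H EGE (KM level) by 5 nM CYP2C19 in 50mM KPO4. 60 min NADPH-driven reaction at 37C after 10 min compound preincubation; data scaled to 57uM ketoconazole inhibition.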

[19] = qHTS Assay for Identification of Small Molecule Agonists for Hypoxia Response Element Signaling Pathway (AID 914; active means well fitted activation curve with a large enough effect in the signal ratio, with a control signal flat, not every such curve was filed as active; the % refers to the signal ratio; further: % of control where 0% means no effect); conditions: ME-180 (cervical carcinoma) HRE-bla reporter, beta-lactamase ratio, CoCl2, 17 h; activation: stronger effect = higher value
Outline: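 Read-out: CCF4 FRET ratio of 460nm to 530nm emission (excitation 405nm) after 2.5 hours at room temperature, taken from HRE-bla ME-180 cells that had been exposed to compound and EC50 CoCl2 for 17 hours.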

Sequence of 3',5'-cyclic-AMP phosphodiesterase 4B (Homo sapiens) (Q07343 whole entry, looked up): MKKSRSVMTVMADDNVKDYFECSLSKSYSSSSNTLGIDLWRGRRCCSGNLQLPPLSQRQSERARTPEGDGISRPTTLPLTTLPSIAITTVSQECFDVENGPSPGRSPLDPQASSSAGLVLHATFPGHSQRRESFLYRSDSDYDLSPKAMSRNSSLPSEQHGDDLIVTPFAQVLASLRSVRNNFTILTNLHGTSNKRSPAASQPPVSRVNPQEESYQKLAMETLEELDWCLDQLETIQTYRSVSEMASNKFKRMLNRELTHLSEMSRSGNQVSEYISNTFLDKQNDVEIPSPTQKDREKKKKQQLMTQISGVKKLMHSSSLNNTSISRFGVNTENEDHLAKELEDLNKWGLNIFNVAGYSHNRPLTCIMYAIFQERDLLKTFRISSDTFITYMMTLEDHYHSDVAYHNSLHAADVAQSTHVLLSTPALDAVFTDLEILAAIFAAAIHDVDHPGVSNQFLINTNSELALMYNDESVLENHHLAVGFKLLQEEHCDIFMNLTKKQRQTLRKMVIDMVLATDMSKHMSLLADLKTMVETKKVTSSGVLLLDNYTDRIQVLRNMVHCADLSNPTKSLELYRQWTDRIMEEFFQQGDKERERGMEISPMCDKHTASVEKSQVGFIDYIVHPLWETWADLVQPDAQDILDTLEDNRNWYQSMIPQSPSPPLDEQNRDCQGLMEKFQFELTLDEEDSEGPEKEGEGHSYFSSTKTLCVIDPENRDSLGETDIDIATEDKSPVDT
Sequence of Cytochrome P450 3A4 (Homo sapiens) (P08684 whole entry, looked up): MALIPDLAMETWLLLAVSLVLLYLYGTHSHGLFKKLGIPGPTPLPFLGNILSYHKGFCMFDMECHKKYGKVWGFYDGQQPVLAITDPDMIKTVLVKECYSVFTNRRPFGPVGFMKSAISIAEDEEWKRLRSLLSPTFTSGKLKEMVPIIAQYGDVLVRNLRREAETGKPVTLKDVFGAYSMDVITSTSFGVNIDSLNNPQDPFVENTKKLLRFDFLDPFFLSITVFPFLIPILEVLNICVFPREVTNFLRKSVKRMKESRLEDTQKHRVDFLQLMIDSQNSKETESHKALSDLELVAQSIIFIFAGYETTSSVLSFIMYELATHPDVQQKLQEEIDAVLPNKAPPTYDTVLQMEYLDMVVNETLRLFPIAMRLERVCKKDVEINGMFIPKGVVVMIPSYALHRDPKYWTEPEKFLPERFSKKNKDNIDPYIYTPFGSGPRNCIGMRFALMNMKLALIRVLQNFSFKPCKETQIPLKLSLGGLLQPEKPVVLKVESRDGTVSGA
Sequence of Ubiquitin carboxyl-terminal hydrolase 1 (Homo sapiens) (O94782 whole entry, looked up): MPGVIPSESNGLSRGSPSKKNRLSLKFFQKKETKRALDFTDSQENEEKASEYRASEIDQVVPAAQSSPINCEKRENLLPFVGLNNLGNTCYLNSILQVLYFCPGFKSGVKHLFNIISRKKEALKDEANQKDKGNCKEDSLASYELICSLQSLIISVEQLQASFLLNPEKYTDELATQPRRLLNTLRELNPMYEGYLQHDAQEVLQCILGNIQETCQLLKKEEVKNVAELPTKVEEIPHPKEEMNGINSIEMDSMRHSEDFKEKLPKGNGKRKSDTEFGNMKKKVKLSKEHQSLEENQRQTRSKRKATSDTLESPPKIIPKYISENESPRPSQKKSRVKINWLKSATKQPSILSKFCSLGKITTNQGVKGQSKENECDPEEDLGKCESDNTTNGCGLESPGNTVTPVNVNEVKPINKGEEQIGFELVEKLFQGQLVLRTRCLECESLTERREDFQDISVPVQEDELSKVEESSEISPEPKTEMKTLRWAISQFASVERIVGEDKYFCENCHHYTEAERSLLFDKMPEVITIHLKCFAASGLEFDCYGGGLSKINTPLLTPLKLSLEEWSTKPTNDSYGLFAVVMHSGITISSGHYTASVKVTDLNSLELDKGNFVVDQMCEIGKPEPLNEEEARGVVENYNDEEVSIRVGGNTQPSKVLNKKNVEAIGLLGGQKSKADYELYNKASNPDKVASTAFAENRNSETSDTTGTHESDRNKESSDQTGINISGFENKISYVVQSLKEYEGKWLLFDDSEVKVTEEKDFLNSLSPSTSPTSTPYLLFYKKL
Sequence of Dual specificity protein kinase CLK4 (Homo sapiens) (Q9HAZ1 whole entry, looked up): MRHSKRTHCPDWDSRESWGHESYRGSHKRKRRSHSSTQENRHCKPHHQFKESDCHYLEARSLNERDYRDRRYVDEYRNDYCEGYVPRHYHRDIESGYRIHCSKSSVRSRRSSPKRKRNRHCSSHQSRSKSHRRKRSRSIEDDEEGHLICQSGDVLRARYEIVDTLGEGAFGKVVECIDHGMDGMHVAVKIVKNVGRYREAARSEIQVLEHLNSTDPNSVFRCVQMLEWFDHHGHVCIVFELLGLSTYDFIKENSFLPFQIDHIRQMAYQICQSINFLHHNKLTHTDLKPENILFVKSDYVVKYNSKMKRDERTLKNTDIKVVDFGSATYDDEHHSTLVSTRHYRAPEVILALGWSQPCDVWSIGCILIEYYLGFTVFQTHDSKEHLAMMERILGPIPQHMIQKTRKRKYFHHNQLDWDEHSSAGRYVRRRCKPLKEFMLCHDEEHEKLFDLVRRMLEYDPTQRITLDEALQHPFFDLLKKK
Sequence of Cytochrome P450 1A2 (Homo sapiens) (P05177 whole entry, looked up): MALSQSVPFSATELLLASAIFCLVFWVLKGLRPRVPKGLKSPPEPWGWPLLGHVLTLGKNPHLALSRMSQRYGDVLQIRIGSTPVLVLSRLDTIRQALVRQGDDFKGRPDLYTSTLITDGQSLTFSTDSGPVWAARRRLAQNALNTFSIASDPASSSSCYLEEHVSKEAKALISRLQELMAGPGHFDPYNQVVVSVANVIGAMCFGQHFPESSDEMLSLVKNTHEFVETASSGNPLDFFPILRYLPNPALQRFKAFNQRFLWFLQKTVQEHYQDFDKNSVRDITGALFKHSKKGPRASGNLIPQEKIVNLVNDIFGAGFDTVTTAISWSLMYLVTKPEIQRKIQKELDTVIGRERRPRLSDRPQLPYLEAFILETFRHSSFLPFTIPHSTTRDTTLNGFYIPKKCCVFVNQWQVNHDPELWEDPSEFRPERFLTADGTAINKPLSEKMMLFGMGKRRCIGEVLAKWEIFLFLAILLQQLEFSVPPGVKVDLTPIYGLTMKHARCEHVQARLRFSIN
Sequence of Lysosomal acid glucosylceramidase (Homo sapiens) (P04062 whole entry, looked up): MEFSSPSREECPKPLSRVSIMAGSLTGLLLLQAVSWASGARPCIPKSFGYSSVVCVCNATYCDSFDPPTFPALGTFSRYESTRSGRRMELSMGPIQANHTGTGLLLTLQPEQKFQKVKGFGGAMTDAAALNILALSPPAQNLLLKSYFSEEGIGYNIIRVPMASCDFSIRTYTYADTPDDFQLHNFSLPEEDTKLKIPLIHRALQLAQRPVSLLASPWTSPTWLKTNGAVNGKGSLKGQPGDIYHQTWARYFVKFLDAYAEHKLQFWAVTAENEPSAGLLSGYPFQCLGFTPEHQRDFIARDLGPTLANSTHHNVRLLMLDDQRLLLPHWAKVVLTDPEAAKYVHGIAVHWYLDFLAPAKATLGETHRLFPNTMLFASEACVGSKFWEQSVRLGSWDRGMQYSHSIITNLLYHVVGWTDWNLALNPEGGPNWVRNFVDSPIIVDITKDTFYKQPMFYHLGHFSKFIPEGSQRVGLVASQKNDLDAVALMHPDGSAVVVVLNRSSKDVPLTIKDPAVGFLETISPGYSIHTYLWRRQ
Sequence of Glucocorticoid receptor (Homo sapiens) (P04150 whole entry, looked up, the tested form may be a part): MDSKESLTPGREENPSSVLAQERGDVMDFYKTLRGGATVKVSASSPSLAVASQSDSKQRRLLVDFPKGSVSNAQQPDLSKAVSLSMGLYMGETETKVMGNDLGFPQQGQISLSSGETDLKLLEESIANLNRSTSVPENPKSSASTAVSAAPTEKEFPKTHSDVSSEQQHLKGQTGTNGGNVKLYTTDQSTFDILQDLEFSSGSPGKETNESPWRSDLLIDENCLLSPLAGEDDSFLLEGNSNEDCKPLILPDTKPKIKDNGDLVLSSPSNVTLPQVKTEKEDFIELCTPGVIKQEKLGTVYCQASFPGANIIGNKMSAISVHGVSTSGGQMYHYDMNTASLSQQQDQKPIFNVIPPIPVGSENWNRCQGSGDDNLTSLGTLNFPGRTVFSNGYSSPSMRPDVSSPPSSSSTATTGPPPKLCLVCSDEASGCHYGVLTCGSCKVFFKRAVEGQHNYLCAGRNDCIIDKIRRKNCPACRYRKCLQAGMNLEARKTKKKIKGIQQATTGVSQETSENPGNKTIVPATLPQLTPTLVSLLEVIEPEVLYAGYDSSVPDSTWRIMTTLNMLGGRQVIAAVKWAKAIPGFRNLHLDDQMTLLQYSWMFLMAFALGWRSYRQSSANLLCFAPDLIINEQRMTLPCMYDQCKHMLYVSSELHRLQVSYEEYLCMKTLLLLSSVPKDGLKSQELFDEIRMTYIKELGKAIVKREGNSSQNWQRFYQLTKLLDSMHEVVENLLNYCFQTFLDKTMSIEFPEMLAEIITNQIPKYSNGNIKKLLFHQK
Sequence of Cytochrome P450 2C19 (Homo sapiens) (P33261 whole entry, looked up): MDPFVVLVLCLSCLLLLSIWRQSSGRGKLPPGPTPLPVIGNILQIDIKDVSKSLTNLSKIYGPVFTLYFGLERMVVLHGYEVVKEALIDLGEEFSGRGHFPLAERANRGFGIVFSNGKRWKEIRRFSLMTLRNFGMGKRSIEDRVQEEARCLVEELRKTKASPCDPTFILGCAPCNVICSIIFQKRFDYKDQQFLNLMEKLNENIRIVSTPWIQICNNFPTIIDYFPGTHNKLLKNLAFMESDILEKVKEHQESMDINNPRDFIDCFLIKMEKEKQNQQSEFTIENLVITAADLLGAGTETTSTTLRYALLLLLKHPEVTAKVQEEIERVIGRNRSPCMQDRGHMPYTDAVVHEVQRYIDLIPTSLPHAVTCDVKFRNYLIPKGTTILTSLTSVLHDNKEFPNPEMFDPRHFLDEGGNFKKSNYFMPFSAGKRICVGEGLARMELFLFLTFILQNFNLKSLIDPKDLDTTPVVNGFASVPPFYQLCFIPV

COc1ccccc1CNc1ncncc1-c1ccc(C(=O)N(C)C)cc1
active: Potency [3] 12.6 µM | Potency [10] 2.51 µM | Potency [12] 14.1 µM
inactive: Potency [1] > 11.4 µM | activity change, negative = inhibition [2] -10.9% | activity change, negative = inhibition [4] 1.11% | activity, negative = inhibition [5] 9.05% | Potency [6] > 46 µM | Potency [7] > 46 µM | Potency [8] | Potency [9] | Potency [11] | Potency [13] | outcome [14]

COc1ccc(CNc2ccnc(-c3cccc(NS(C)(=O)=O)c3)n2)c(OC)c1
inactive: Potency [1] > 11.4 µM | activity change, negative = inhibition [2] -18.2% | activity change, negative = inhibition [4] 8.15% | activity, negative = inhibition [5] -1.05% | Potency [6] > 46 µM | Potency [7] > 46 µM | Potency [8] | activity change, negative = inhibition [15] 20.5% [at 2.29 µM] | Potency [11] | Potency [16] | Potency [13] | outcome [14]
active: Potency [3] 15.8 µM | Potency [9] 2 µM | Potency [10] 3.98 µM

Cc1cnc(CNc2cc(-c3ccc(N(C)C)cc3)ncn2)cn1
inactive: Potency [1] > 11.4 µM | activity change, negative = inhibition [2] -9.61% | activity change, negative = inhibition [4] 11.3% | activity, negative = inhibition [5] -5.54% | Potency [6] > 46 µM | Potency [7] > 46 µM | Potency [8] | Potency [9] | Potency [13] | outcome [14]
active: Potency [12] 5.01 µM

COc1ccc2[nH]cc(CCNc3nc(-c4ccc(N(C)C)cc4)nc4ccccc34)c2c1
active: Potency [1] 0.554 µM | Potency [3] 1.26 µM | Potency [15] 0.398 µM | Potency [17] 7.94 µM | Potency [18] 7.94 µM | Potency [12] 28.2 µM
inactive: Potency [6] > 46 µM | Potency [7] > 46 µM | Potency [11] | Potency [13] | outcome [14]

CN(C)c1ccc(-c2cncnc2NCc2cccnc2)cc1
inactive: Potency [1] > 11.4 µM | activity change, negative = inhibition [2] -12.4% | activity change, negative = inhibition [4] 8.27% | activity, negative = inhibition [5] -10% | Potency [6] > 46 µM | Potency [7] > 46 µM | Potency [8] | Potency [9] | Potency [11] | activation [19] 1.46% | Potency [16] | Potency [13] | outcome [14]
active: Potency [3] 1 µM | Potency [10] 0.631 µM | Potency [18] 0.0316 µM

Cc1cnc(CNc2ncnc3ccc(-c4ccc(C(=O)N(C)C)cc4)cc23)cn1
inactive: Potency [1] > 11.4 µM | activity change, negative = inhibition [2] -13.6% | activity change, negative = inhibition [4] 9.3% | activity, negative = inhibition [5] -5.52% | Potency [6] > 46 µM | Potency [7] > 46 µM | Potency [8] | Potency [9] | Potency [16] | Potency [13] | outcome [14]
active: Potency [3] 15.8 µM
